According to PubChem BioAssay (Tox21):
Results filed as inconclusive are left out. Unmarked numbers belong to inactive results. Active and inactive are the calls of the source. Calls come from the whole dose curve; as a rule, active = well fitted cell-killing curve with a large enough effect in the repeat runs; inconclusive = weak or mixed curves, or effect the other way; inactive = flat fitted curve, though single readings scatter.

assay: cAMP Responsive Elements (CRE) small molecule agonists, cell-based qHTS assay: qHTS cell viability counter screen (AID 2060914); conditions: CRE-bla HEK293T viability, CellTiter-Glo luminescence, 5 h; series mostly up to 92.4 µM; activity change, negative = cytotoxicity: at the top concentration; note: nearly all actives have a fitted effect of over 50% in size
Summary of the method: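 Cells are seeded and incubated 18 h, treated with compounds in DMSO for 3 h, read for the bla reporter, then given CellTiter-Glo; luminescence is measured after 30 min at room temperature.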
% is set by controls: 0 for no effect and ±100 for the full control effect; potency is the fitted concentration of half-maximal effect.

Row | Compound | activity change, negative = cytotoxicity | Potency
1 | CC(C)C(OC(=O)c1ccccc1)C(C)(C)COC(=O)c1ccccc1 (configuration not stated) | -26.1% | 
2 | Cc1ccnc(N)c1 | 4.73% | 
3 | CC(C)(C)CC(C)(C)c1ccc(O)c(Cc2ccc(Cl)cc2Cl)c1 |  | 13.3 µM (active)
4 | CN(C)C(=N)N=C(N)N |  | inactive
5 | C=CCc1cc(OC)c(O)c(C(=O)NCCO)c1 | -6.18% [at 42.5 µM] | 
6 | CC1=CC(C)(C)Nc2ccccc21 |  | inactive
7 | CSc1ccc(C=O)cc1 | 13.3% | 
8 | COC(=O)c1ccc(I)cc1S(=O)(=O)NC(=O)Nc1nc(C)nc(OC)n1 | 6.38% | 
9 | CC(C)=CCNc1ncnc2c1ncn2[C@@H]1O[C@H](CO)[C@@H](O)[C@H]1O | -17.5% [at 42.5 µM] | 
10 | Cc1cccc(C(=O)O)c1[N+](=O)[O-] | -6.13% | 
11 | COc1ccc(CCC(C)=O)cc1 | 0.259% | 
12 | c1cnc(N2CCN(Cc3ccc4c(c3)OCO4)CC2)nc1 | 5.45% [at 42.5 µM] | 
13 | O=C1OC(=O)c2ccccc21 | -0.82% | 
14 | COCCCCCCCCOCCC[Si](C)(O[Si](C)(C)C)O[Si](C)(C)C | -0.196% | 
15 | O=C(CCCCCCCCC#CI)Oc1ccccc1 | 1.85% [at 42.5 µM] | 
16 | CCc1ccc(Br)cc1 | 6.71% | 
17 | COc1ccccc1N1CCN(CCCCNC(=O)c2ccc(-c3ccc(C(C)=O)cc3)cc2)CC1 | 6.79% [at 42.5 µM] | 
